Source: PubChem (National Center for Advancing Translational Sciences (NCATS))
FLuc counter – firefly luciferase modulation, counter-screen for miR-21 project; P08659; Potency, µM (series often up to 57.5 µM), actives largely listed as inhibitors; 360,000 tested, 6.9% active; purified FLuc, Km substrates, luminescence inhibition; also: nearly all actives have a fitted effect of over 55% in size
Target sequence (P08659 whole entry, looked up): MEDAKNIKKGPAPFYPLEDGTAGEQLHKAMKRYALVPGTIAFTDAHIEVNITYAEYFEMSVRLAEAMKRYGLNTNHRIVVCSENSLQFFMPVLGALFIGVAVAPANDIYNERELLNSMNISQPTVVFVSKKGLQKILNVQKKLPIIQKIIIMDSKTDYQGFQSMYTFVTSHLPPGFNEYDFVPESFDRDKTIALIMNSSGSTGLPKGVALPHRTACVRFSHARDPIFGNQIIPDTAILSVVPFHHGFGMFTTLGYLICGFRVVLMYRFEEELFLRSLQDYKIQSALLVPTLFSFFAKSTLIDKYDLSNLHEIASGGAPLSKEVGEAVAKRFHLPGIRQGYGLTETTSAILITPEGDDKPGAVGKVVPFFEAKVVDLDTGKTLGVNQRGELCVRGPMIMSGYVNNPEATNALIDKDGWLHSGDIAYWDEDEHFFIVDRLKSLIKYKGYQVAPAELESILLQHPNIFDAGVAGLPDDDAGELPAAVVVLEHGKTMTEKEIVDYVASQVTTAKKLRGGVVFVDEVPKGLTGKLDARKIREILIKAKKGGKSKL
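Purified P. pyralis luciferase, 10 nM final, with Km-level 10 uM D-luciferin and 10 uM ATP in 50 mM Tris acetate pH 7.5, 10 mM Mg acetate, 0.01% Tween-20, 0.05% BSA; 6-point qHTS titration about 60 µM downward; luminescence read.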
Rab9 promoter act – activates the Rab9 promoter | 320,000 tested, 2.8% active | Huh7 Rab9 promoter-luciferase reporter, luminescence, 24 h | AID 485297 | Potency, µM (series often up to 9.22 µM), hits mostly activators; also: nearly all actives have a fitted effect of over 60% in size
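Luciferase signal after 10 min detection reagent at ambient indicates Rab9 promoter upregulation; stably transfected Huh7 cells were treated 24 h with compound in DMSO at 37 °C, 5% CO2.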
NPC1 promoter act – activators of NPC1 promoter; Potency, µM (series often up to 9.22 µM), hits mostly activators; 320,000 tested, 2.4% active; AID 485313; Huh7 NPC1 promoter luciferase reporter, 24 h; also: nearly all actives have a fitted effect of over 60% in size
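Stable NPC1-promoter luciferase Huh7 line; cpd (DMSO) 24 h, 37 °C, 5% CO2; Amplite luciferase reagent 10 min RT; luminescence readout. qHTS format.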
ELG1 genotox – inducers of genotoxicity in HEK293T ELG1-luciferase cells; HEK293T ELG1-luciferase reporter, luminescence, 16 h; Potency, µM (top dose mostly 46 µM), hits mostly activators; 330,000 tested, 1.3% active; AID 504466; also: nearly all actives have a fitted effect of over 60% in size
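Reporter readout depends on ELG1 protein level, which increases with genetic stress. After 16 hr compound exposure at 37 °C, luciferase activity was quantified using ONE-Glo.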
SMN2 splice up – enhancers of SMN2 splice variant expression. Potency, µM (doses to about 46.1 µM), actives largely listed as activators. AID 1458. 210,000 tested, 2.8% active. HEK293 SMN2-luciferase splicing reporter, luminescence, 30-36 h; also: nearly all actives have a fitted effect of over 55% in size
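HEK293 cells carry an SMN2 minigene-luciferase reporter in which exon 7 inclusion puts luciferase in frame. Cells were seeded at 2000 cells/well, attached for 10-12 hours, then exposed to compounds for 30-36 hours at 37C before ONE-Glo luminescence.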
Luc counter – blocks Kinase-Glo luciferase, a counter-screen artifact; Kinase-Glo luciferase, ATP luminescence, 8 min; Potency, µM (doses to about 38.3 µM), hits mostly inhibitors; 200,000 tested, 0.28% active; AID 1379; also: nearly all actives have a fitted effect of over 60% in size
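Luminescence was the read-out, taken after 8-minute incubation at ambient temperature. Luciferase turned over luciferin with 10 uM ATP in imidazole pH 7.2 buffer containing KCl, MgCl2, Tween 20 and BSA.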
Hits are given with their value; – = inactive; ? = inconclusive; · = no result shown; [ ] = remark or other dose. An excerpt weighted towards active compounds, which were near 7.5% of everything screened. Calls follow the shape of the dose curve; as a rule, active = well fitted curve in the direction sought with a large enough effect; inconclusive = small, poorly fitted or top-dose-only effect, or another doubt; inactive = no such curve, though single readings can be large; an effect the other way counts as inactive or inconclusive.

SMILES	FLuc counter	Rab9 promoter act	NPC1 promoter act	ELG1 genotox	SMN2 splice up	Luc counter
C=C(C)Cn1c(SCC(=O)c2ccc(Br)cc2)nc2sc3c(c2c1=O)CCCC3	–	·	·	·	–	·
COCC(=O)N1CCC[C@@]2(CCN(C(=O)Nc3cccc(F)c3)C2)C1	·	·	·	·	–	–
O=C(NC(=S)Nc1ccc(N2CCOCC2)cc1)c1ccco1	?	?	2.82µM	?	15.8µM	–
Brc1ccc(N/N=C(/N=Nc2nn[nH]n2)c2ccccc2)cc1	19µM	–	–	–	–	?
O=C(Nc1nnc(S(=O)(=O)N2CCCC2)s1)c1cccc([N+](=O)[O-])c1	15µM	–	–	–	·	·
O=C(/C=C/c1ccc2c(c1)OCO2)c1cccs1	·	·	·	·	·	8.9µM
Cc1cccc(NC(=O)CN2CCN(C(=O)c3ccc(-c4nc5ccccc5s4)o3)CC2)c1C	24µM	–	–	–	·	·
COc1ccc(-c2cc(C(=O)Nc3cc(Cl)ccc3O)no2)cc1	?	?	3.5µM	16µM	·	·
CSc1nn(CC(=O)Nc2ccc(C)cc2C)c(N)c1S(=O)(=O)c1ccc(Cl)cc1	–	·	·	·	–	·
CCC(C)NC(=O)c1sc2nc3n(c(=O)c2c1C)CCC3 (stereo not drawn)	–	·	·	·	·	·
Cc1ccc(Nc2nc(-c3ccc(F)cc3)cs2)nc1	4.3µM	4µM	3.5µM	?	·	·
COc1cc(CNc2ccc(N3CCCC3)cc2)ccc1OCc1ccccc1	6µM	–	–	?	–	–
COc1ccc(-c2nc3ccccc3s2)cc1O	0.151µM	–	?	0.651µM	–	–
Cc1ccccc1Nc1c(-c2ccc(Cl)cc2)nc2c(C)cccn12	–	·	·	·	–	·
CCCCCCCCCCCCCCCCCCNC(=O)OCC(COP(=O)([O-])OCC[n+]1ccsc1)OC (stereo not drawn)	·	–	–	·	–	–
CC(C)(C)n1ncc2c(=O)n(CC(=O)NCc3ccco3)cnc21	?	3.16µM	3.16µM	?	12.6µM	–
N#C/C(=N\O)c1nc2ccccc2[nH]1	?	–	–	–	–	–
O=C(COC(=O)c1cccs1)NC12CC3CC(CC(C3)C1)C2	24µM	–	–	–	–	–
COc1ccc2oc(C(=O)NC3CCCCC3)c(C)c2c1	5.4µM	3.2µM	3.2µM	3.7µM	·	·
CCOc1ccccc1NC(=O)Nc1ccc2c(c1)CCC2	6.7µM	?	?	?	·	·
Cc1noc(C)c1-c1nccc(N2CCNCC2)n1	·	·	·	·	–	–
Cn1ccsc1=NC(=O)c1ccc(Cl)c([N+](=O)[O-])c1	?	–[1.84 µM]	–	–	·	·
O=C(/C=C/c1ccccc1Cl)N1CCCN(C(=O)/C=C/c2ccccc2Cl)CC1	19µM	–	–	–	–	–
O=S(=O)(Nc1ccc(-c2nc3cccnc3s2)cc1)c1ccc(Cl)s1	19µM	?	?	8.2µM	13µM	–
Cc1ccc(N2CCN(c3nc4ccc(C(=O)c5ccccc5)cc4n4cnnc34)CC2)c(C)c1	–	·	·	·	·	·
SMILES	FLuc counter	Rab9 promoter act	NPC1 promoter act	ELG1 genotox	SMN2 splice up	Luc counter
CCOC(=O)c1c(NC2=NS(=O)(=O)c3ccccc32)sc2c1CCC(C)C2 (stereo not drawn)	–	–	–	–	–	–
Cc1cc(Cl)c2oc(C(=O)N3CCN(c4cccc(C)n4)CC3)c(C)c2c1	15µM	?	3.5µM	?	·	·
COc1ccccc1/C=C1\Cc2ccccc2C1=O	10.7µM	–	–	?	·	·
Cc1ccccc1Nc1c(-c2c[nH]c3ccccc23)nc2cccc(C)n12	–	·	·	·	11.2µM	·
O=C(Nc1ccc(-c2cn3ccccc3n2)cc1)c1cccs1	1.9µM	3.5µM	1.8µM	?	11µM	–
CC(C)NC(=O)c1sc(=S)n2c1[nH]c(=O)c1ccc(C(=O)NCCc3ccc(Cl)cc3)cc12	?	–	–	–	·	·
O=C(O)c1cccc(N/N=C/C2=C(Cl)c3cc(Cl)ccc3SC2)c1	1.35µM	0.794µM	0.316µM	0.58µM	0.501µM	–
CC(C)c1ccc(-c2nc3ccccc3s2)cc1	0.0757µM	–	–	–	·	·
COc1ccc(-c2cccc(NS(=O)(=O)c3ccc(NC(C)=O)cc3)c2)nn1	–	·	·	·	·	·
CN(C)CCNC(=O)C(=O)NCC1CCCN1S(=O)(=O)c1cccs1 (stereo not drawn)	–	–	–	–	·	·
COc1ccccc1NC(=O)c1cnc(SCC(=O)NCC2CCCO2)n(C)c1=O (stereo not drawn)	5.4µM	–	–	–	·	·
COc1cc(/C=N/NC(=O)C2COc3ccccc3O2)ccc1O (stereo not drawn)	?	–	–	–	·	·
N#Cc1cccc(NC(=O)CSc2nnc(-c3n[nH]c4ccccc34)o2)c1	–	?	?	–	13µM	–
Cc1ccc(-c2noc(CCC(=O)Nc3ccc4c(c3)OCO4)n2)cc1	–	–	–	–	–	–
COCCCn1c(O)c(/C=C2\N=C(C#N)C(=Nc3ccc(C)cc3)O2)sc1=S	6.7µM	–	–	–	·	·
O=C(Nc1ccc(S(=O)(=O)Nc2ncccn2)cc1)c1nn(Cc2ccccc2)c(=O)c2ccccc12	–	–	–	–	·	·
CCOc1ccc(NC(=S)NC(=O)c2ccco2)cc1	11µM	1.4µM	2µM	–	·	·
CCc1ccc(NC(=O)Cn2nnc(-c3ccccc3N)n2)cc1	–	·	·	·	·	·
Oc1ccc(Cl)cc1-c1cc(-c2cccc(Br)c2)n[nH]1	–	–	–	–	–	–
COc1ccc2c(c1)CCc1c(C(=O)Nc3ccc(C#N)cc3)noc1-2	–	·	·	·	–	·
COc1ccccc1NC(=O)Cn1c(=O)n(-c2cccc(Cl)c2)c(=O)c2c1c1cc(C)ccc1n2C	–	·	·	·	–	·
COc1cc(-c2cc(OC)c3c(C)oc(C)c3c(=O)c2)ccc1OC(=O)c1ccccc1F	–	·	·	·	·	·
Oc1cccc2ccc(/C=C/c3ccccc3Br)nc12	3.38µM	?	3.55µM	?	·	·
COC(=O)c1ccc(NC(=O)N2CCN(Cc3cc(=O)n4nc(-c5ccc(C)cc5)sc4n3)CC2)cc1	–	·	·	·	·	·
CN(C(=O)c1cnc(N2CCOCC2)c2ccccc12)c1ccccc1F	–	·	·	·	·	·
SMILES	FLuc counter	Rab9 promoter act	NPC1 promoter act	ELG1 genotox	SMN2 splice up	Luc counter
CCC(C)Nc1nc(-c2c[nH]c3ccccc23)cs1 (stereo not drawn)	13µM	–	–	–	·	·
CCOC(=O)CSc1ncnc2c1cnn2-c1ccc(Cl)cc1	9.5µM	–	–	–	–	–
Cc1ccc(NC(=O)c2c(C)noc2C)cc1	–	–	–	–	–	–
CC(=O)Nc1ccc(C(=O)COC(=O)c2cccs2)c(F)c1	3.4µM	3.5µM	2.8µM	?	·	·
COC(=O)c1c(NC(=O)c2nc(SCc3cccc(C)c3)ncc2Cl)sc2c1CCCC2	–	·	·	·	–	·
CC(C)NC(=O)CSc1nnc(-c2ccc(C(C)(C)C)cc2)n1C	?	–	–	–	–	–
Cc1ccc(C(=O)O)cc1NC(=S)NC(=O)c1ccc(-c2ccccc2)cc1	1.5µM	?	?	?	·	–
O=C(c1ccncc1)N1CCC[C@@]2(CCN(c3ccccc3)C2)C1	·	·	·	·	–	–
COc1ccc(C(=O)NCC(c2cccnc2)N2CCc3ccccc3C2)cc1 (stereo not drawn)	–	·	·	·	·	·
Cc1cc(=O)[nH]c2c(C)cc(S(=O)(=O)N3CCCCC3)cc12	–	–	–	16µM	·	·
CCOc1ccc(-c2cc(CCCC(=O)Nc3cccc(OC)c3)no2)cc1	6.7µM	–	–	–	–	–
